These results are taken from PubChem BioAssay (NCI).

Each structure is given as a SMILES string. Compounds without any hit were thinned out: in the full panel of roughly 83,000, 20% have a hit.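 Testing used 96-well plates and a 48-hour single-concentration exposure. Example: -40 means 40% of the starting cells died.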 Unmarked numbers belong to inactive results. Calls of active or inactive are those of the source. How the source made its calls: active means growth percent below 10; inactive means the rest.

Some test systems named below: HCT-15 colon; HT29 colon; SNB-75 CNS; SNB-19 CNS; U251 CNS; PC-3 prostate; SK-MEL-5 melanoma; UACC-62 melanoma; LOX IMVI melanoma; SK-MEL-28 melanoma; SK-MEL-2 melanoma; EKVX NSCLC; SN12C renal; TK-10 renal; ACHN renal; CAKI-1 renal; CCRF-CEM leukemia; MOLT-4 leukemia; UO-31 renal; A498 renal.
Common to all, as to assay: NCI-60 one-dose screen, 48 h (100 = growth as untreated, 0 = no growth, -100 = all killed)
Holding throughout (conditions): 10 µM unless noted

On to `Cc1cnc(C(=O)Nc2nc3ccc(S(=O)(=O)Nc4ccc(C5(C(F)(F)F)CC5)cc4)cc3[nH]2)cn1`, for which the growth was 20.6% in the experiment on HCT-15 colon; 9.04% (active) in the experiment on HT29 colon; -7.96% (active) with SNB-75 CNS; 30.1% with SNB-19 CNS; 21.8% in the experiment with U251 CNS; 18% in the experiment with PC-3 prostate. The growth was -3.91% (active) in the experiment with SK-MEL-5 melanoma; 35.3% with UACC-62 melanoma; 35.1% in the experiment with LOX IMVI melanoma; 54.1% with SK-MEL-28 melanoma; 37.9% in the experiment on SK-MEL-2 melanoma; 59.1% in the experiment with EKVX NSCLC. Further, the growth in the experiment with SN12C renal is 34.5%; in the experiment with TK-10 renal, 32.1%; with ACHN renal it was 48.2%; with CAKI-1 renal it was 22.6%; in the experiment with CCRF-CEM leukemia, 11.1%; in the experiment with MOLT-4 leukemia, 20%.

Turning to `CCCCCCCCCCCCCCCC[N+]1(C)CCN(SN2CC[N+](C)(CCCCCCCCCCCCCCCC)CC2)CC1`, the growth is 54.2% in the experiment on HCT-15 colon; 19.7% in the experiment on HT29 colon; 50.3% in the experiment with SNB-75 CNS; 29.3% in the experiment with SNB-19 CNS; 23.2% in the experiment on U251 CNS; 33% with PC-3 prostate. Besides, the growth with SK-MEL-5 melanoma was 95.4%; in the experiment on UACC-62 melanoma, 72.8%; with LOX IMVI melanoma it was 34.1%; in the experiment with SK-MEL-28 melanoma, 98.4%; in the experiment with SK-MEL-2 melanoma, 95.9%; in the experiment on EKVX NSCLC, 82.3%. In addition, the growth was 72.5% in the experiment with SN12C renal; 76.9% in the experiment with UO-31 renal; 53.3% in the experiment on TK-10 renal; 66.2% in the experiment on ACHN renal; 43.4% in the experiment on CAKI-1 renal; 48.1% in the experiment with CCRF-CEM leukemia. Also, the growth in the experiment with MOLT-4 leukemia is 57.1%.

Regarding `CCCCCCOc1ccc(/C=N/Nc2cc(C)nc3ccc(Cl)cc23)cc1`, the growth with HCT-15 colon was -87.2% (active); in the experiment on HT29 colon it was -42.3% (active); with SNB-75 CNS, -44.6% (active); with SNB-19 CNS it was 2.26% (active); with U251 CNS, -68.2% (active); in the experiment on PC-3 prostate, -39.4% (active). Besides, the growth in the experiment with SK-MEL-5 melanoma is 81.4%; with UACC-62 melanoma, 76.8%; in the experiment with LOX IMVI melanoma it was -94.5% (active); in the experiment with SK-MEL-28 melanoma, -30.3% (active); in the experiment on SK-MEL-2 melanoma it was 93.9%; in the experiment on EKVX NSCLC, 56.2%. Further, the growth in the experiment on SN12C renal was -84.6% (active); in the experiment on UO-31 renal, -89.8% (active); with TK-10 renal, -51.4% (active); with ACHN renal it was -92% (active); in the experiment with CAKI-1 renal it was 3.33% (active); with CCRF-CEM leukemia it was -9.5% (active). Moreover, the growth in the experiment with MOLT-4 leukemia is -26% (active).

For the compound `COc1ccc(/C=C/c2nc(Nc3cccc(NC(C)=O)c3)c3ccccc3n2)cc1`, the growth was 70.9% in the experiment on HCT-15 colon; 85% in the experiment on HT29 colon; 90.5% with SNB-75 CNS; 92.4% in the experiment with SNB-19 CNS; 88.5% with U251 CNS; 90% in the experiment with PC-3 prostate. In addition, the growth was 87.5% in the experiment on SK-MEL-5 melanoma; 44.2% in the experiment with UACC-62 melanoma; 59.3% in the experiment on LOX IMVI melanoma; 104% with SK-MEL-28 melanoma; 91.9% in the experiment with SK-MEL-2 melanoma; 94.3% with EKVX NSCLC. Further, the growth in the experiment with SN12C renal was 89.1%; in the experiment with TK-10 renal it was 92.7%; in the experiment with ACHN renal it was 78.3%; in the experiment with CAKI-1 renal, 67.4%; with A498 renal, 9.66% (active); in the experiment on CCRF-CEM leukemia it was 82.5%. Besides, the growth in the experiment on MOLT-4 leukemia is 87%.

As to `Cc1cc2c(c(C)c1Cl)C(=O)/C(=C/c1ccc(O)c(O)c1)O2`, the growth in the experiment with HCT-15 colon is 106%; in the experiment on HT29 colon it was 106%; with SNB-75 CNS it was 99%; in the experiment with SNB-19 CNS, 99.2%; with U251 CNS it was 85.4%; in the experiment on PC-3 prostate, 100%. The growth was 100% in the experiment with SK-MEL-5 melanoma; 88.8% in the experiment on UACC-62 melanoma; 93.7% with LOX IMVI melanoma; 105% in the experiment on SK-MEL-28 melanoma; 104% in the experiment on SK-MEL-2 melanoma; 98.7% with EKVX NSCLC. Moreover, the growth with SN12C renal was 92.1%; in the experiment with TK-10 renal it was 119%; with ACHN renal it was 92.7%; in the experiment with CAKI-1 renal it was 90.6%; in the experiment with A498 renal, 106%; in the experiment with CCRF-CEM leukemia it was 101%. Further, the growth in the experiment on MOLT-4 leukemia was 108%.

As for `Brc1ccc(Nc2csc(-c3ccccn3)n2)cc1`, the growth is 67.4% with HCT-15 colon; 81.4% with HT29 colon; 72.3% in the experiment on SNB-75 CNS; 96% with SNB-19 CNS; 101% with U251 CNS; 85.3% in the experiment with PC-3 prostate. Further, the growth with SK-MEL-5 melanoma is 95.4%; in the experiment on UACC-62 melanoma, 67.1%; in the experiment on LOX IMVI melanoma, 72.1%; in the experiment on SK-MEL-28 melanoma, 109%; with SK-MEL-2 melanoma, 96.4%; with EKVX NSCLC, 85.4%. The growth was 91.6% in the experiment on SN12C renal; 119% with TK-10 renal; 82.4% in the experiment on ACHN renal; 63.6% in the experiment on CAKI-1 renal; 97.2% with CCRF-CEM leukemia; 96.6% with MOLT-4 leukemia.

As to `CC(=O)OC[C@]12CC[C@@H](C(=O)CBr)[C@@H]1[C@H]1CC[C@@H]3[C@@]4(C)CC[C@H](OC(C)=O)C(C)(C)[C@@H]4CC[C@@]3(C)[C@]1(C)CC2`, the growth in the experiment on HCT-15 colon was 97.1%; with HT29 colon it was 91.8%; in the experiment with SNB-75 CNS, 84.4%; in the experiment with SNB-19 CNS, 114%; in the experiment with U251 CNS, 96.7%; in the experiment on PC-3 prostate, 75.8%. Further, the growth in the experiment with SK-MEL-5 melanoma was 75.1%; with UACC-62 melanoma, 84.9%; with LOX IMVI melanoma, -69.6% (active); in the experiment on SK-MEL-28 melanoma, 99.8%; in the experiment with SK-MEL-2 melanoma, 92.3%; in the experiment on EKVX NSCLC, 107%. Also, the growth with SN12C renal was 87%; with TK-10 renal, 108%; in the experiment with ACHN renal, 98.8%; in the experiment with CAKI-1 renal, 77.4%; in the experiment on A498 renal, 121%; in the experiment on CCRF-CEM leukemia, -17.4% (active). For the same compound, the growth in the experiment with MOLT-4 leukemia was -5.01% (active).

On to `CC/C(=C\c1ccc(OC)cc1)C(=O)c1ccc(OC)cc1`, for which the growth in the experiment with HCT-15 colon is 92.7%; in the experiment with HT29 colon it was 90.3%; in the experiment on SNB-75 CNS it was 77.3%; with SNB-19 CNS, 85.7%; in the experiment with U251 CNS it was 91.7%; with PC-3 prostate, 75.7%. For the same compound, the growth was 101% with SK-MEL-5 melanoma; 78.7% in the experiment with UACC-62 melanoma; 95.1% in the experiment with LOX IMVI melanoma; 106% in the experiment on SK-MEL-28 melanoma; 96% in the experiment with SK-MEL-2 melanoma; 103% in the experiment with EKVX NSCLC. The growth is 91.8% with SN12C renal; 91.9% in the experiment on TK-10 renal; 96.9% in the experiment on ACHN renal; 69.6% with CAKI-1 renal; 103% in the experiment with A498 renal; 45.6% in the experiment on CCRF-CEM leukemia. In addition, the growth in the experiment on MOLT-4 leukemia is 91.5%.
